# In all, about 48,000 compounds went through this assay and about 13,000 (27%) showed an effect of 50% or more. The list shows a part of the results.
# Test system: Wolbachia pipientis
# Test: Anti-Wolbachia Cell-Based Screen
# Type: functional
# Set-up: scale not given: in the data most compounds retested in dose-response had high values
# Settings: 5 µM
row,Structure (SMILES),Percent Effect [%]
1,COCCN1CCC(NCc2c(F)cccc2F)C1 (stereo not given),93.26
2,CC(C)O[C@H]1CN(C(=O)CCN2CCCCO2)C[C@@H]1O,-9.995
3,CCC1=N[C@@]2(CC[C@@H]3CN(Cc4ccccc4F)C[C@@H]32)C(=O)N1.O=C(O)C(F)(F)F,-10.48
4,CCOC(=O)[C@H]1[C@@H](O)C(=O)N(C)C12CCN(C(=O)C(CC)CC)CC2,87.69
5,CS(=O)(=O)N[C@@H]1CCO[C@]2(CCN(CC3CCOCC3)C2)C1.O=C(O)C(F)(F)F,-3.641
6,O=C(COC[C@@]12CCC[C@@H]1CN(C1CCCC1)C2)N1CCCC1.O=C(O)C(F)(F)F,93.22
7,CC(CCc1ccccc1F)C(=O)NS(=O)(=O)N(C)C(C)C (stereo not given),-0.5241
8,Cc1cn(CC(=O)NCC(=O)NC2CC2)c2ccccc12,-10.11
9,CS(=O)(=O)NC[C@]12COC[C@H]1CN(C(=O)C1CC=CC1)C2,99.92
10,COCCN1CCN(C(=O)C[C@@H]2C[C@@H](C(C)C)[C@H](CC#N)C=C2C)CC1,7.225
11,Cc1nc(CN(C)C2CCN(Cc3cccc4cccnc34)C2)no1 (stereo not given),89.88
12,CCN1CCOCC12CCN(C(=O)C1CCCC1)CC2.O=C(O)C(F)(F)F,72.95
13,Cc1ccc(O)c(C(=O)NCCS(=O)(=O)Cc2ccccc2)c1,0.3485
14,CCOC1COC2(CCN(Cc3ccco3)CC2)C1.O=C(O)C(F)(F)F (stereo not given),-20.65
15,COCCOc1ncccc1C(=O)N1CCCn2ncnc21,-1.947
16,CN(C)C(=O)COCC1CN(C2CCC2)Cc2ncn(C)c21.O=C(O)C(F)(F)F.O=C(O)C(F)(F)F (stereo not given),85.57
17,COc1ccccc1OCCCc1cncc(C(N)=O)c1,-13.5
18,Cn1ncc2c(N[C@H]3CC[C@@H](N)CC3)nc(C(C)(C)C)nc21,-50.36
19,Cc1nsc(NC(=O)NC2(CN3CCCCC3)CCCCC2)n1,1.448
20,CCC[C@H]1CN(S(=O)(=O)c2cc(C)ccc2F)C[C@@H]1N,-6.271
21,CN(C)C(=O)COC1COC2(CCN(CC3CCOCC3)CC2)C1.O=C(O)C(F)(F)F (stereo not given),121.3
22,CC(SCCS(C)(=O)=O)c1nc(Cc2ccccc2)no1 (stereo not given),-6.547
23,CCn1/c(=N/C(=O)CSCC(=O)Nc2nccs2)sc2ccccc21,6.405
24,CN(C)C(=O)N1CCn2c(Cn3cccn3)cnc2C1,-38.04
25,Cc1cccnc1NC(=O)NC(C)Cn1cccn1 (stereo not given),2.456

row,Structure (SMILES),Percent Effect [%]
1,CCS(=O)(=O)CCNC(=O)[C@@]12CNC[C@@H]1CN(C1CCCC1)C2,17.06
2,O=C(NCCO)Nc1cccc(Cl)c1SC(F)F,0.2889
3,CC(C)(C)OC(=O)N1CCC(NCc2cnn(C(C)(C)C)c2)CC1,-19.8
4,O=C(O)C(F)(F)F.O=C([C@H]1C[C@@H]2CCN(C3CCOCC3)C[C@@H]2O1)N1CCOCC1,-5.423
5,CN1CCCN(C(=O)NCc2csc(Br)c2)CC1,-2.09
6,CC(C)(C)CNCC1(O)CCCN(Cc2ccccc2F)C1=O (stereo not given),-15.35
7,CN(C)c1ncc(CNC(=O)Nc2ccc(C(F)(F)F)cc2)n1C,20.28
8,CC(NC(=O)NCCCN(C)C)c1ccc2c(c1)CCC(=O)N2 (stereo not given),1.464
9,O=C(O)c1ccc(S(=O)(=O)Nc2cccc(CC(F)(F)F)c2)c(F)c1,-7.999
10,COc1ccccc1C1(CNc2nnc(C)c(C)c2C#N)CCOCC1,0.2404
11,CC(C)Cc1cc(C(=O)N2CCC(Cc3cnn(C)c3)C2)cc(O)n1 (stereo not given),0.7528
12,CN(CCO)C[C@@H]1CN(C(=O)c2cccc(OC(F)F)c2)C[C@@H]1CO,95.7
13,O=C([C@H]1C[C@H]2OCC[C@H]2N(CC2CC2)C1)N1CCCC1,-0.02998
14,CN(C(=O)C1CCOCC1)[C@@H]1CCC[C@@H](N2CCCC2)[C@@H]1O,75.81
15,Cc1ccccc1NC1CCN(C(=O)CCc2ccco2)CC1,99.83
16,C=C(C)CN(CC)S(=O)(=O)c1ccccc1C#N,-2.977
17,COCCN1CCO[C@H]2CN(C(=O)c3cccs3)C[C@H]21.O=C(O)C(F)(F)F,-7.528
18,COCc1cc(N(C)Cc2cnccn2)nc(C(C)(C)C)n1,4.515
19,Cc1occc1C(=O)N1CCC2(CCCN(c3ncc(F)cn3)C2)C1.O=C(O)C(F)(F)F (stereo not given),116.2
20,CC1(C)[C@H](Cc2cc(CN3CCOCC3)on2)C[C@@H]1NC(=O)C1CCC1,3.49
21,Cc1nn(C)c(C)c1NC(=O)CNc1cc(C(F)(F)F)ccc1F,-4.216
22,O=C(NCCSC1CCCC1)c1c(F)cccc1F,10.15
23,Cc1cc(C(=O)N2CCCC2)ccc1NCC(=O)N1CCCCC1C (stereo not given),98.59
24,c1ccc2[nH]c(C3CCN(Cc4nnc(C5CC5)o4)CC3)cc2c1,10.45
25,c1cnnc(NCC2CN(CCN3CCCCC3)CCO2)c1 (stereo not given),-1.688
